Assay outcomes: PubChem, several laboratories
MCL1-BIM inh: disrupts human MCL1 binding to BIM-BH3 peptide. Q07820. GST-MCL1 / FITC-Bim-BH3 fluorescence polarization. inhibition, % at 10.9 µM. hit rate 0.68% among 320,000. AID 2057;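 active = inhibition above the mean inhibition of all tested compounds plus 3 SD, set per campaign, cut at about 40% in these data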;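 note: 0% = DMSO wells and 100% = unlabeled Bim-BH3 peptide control; higher means more loss of mP so more displacement of Bim peptide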
Target sequence (Q07820 whole entry, looked up): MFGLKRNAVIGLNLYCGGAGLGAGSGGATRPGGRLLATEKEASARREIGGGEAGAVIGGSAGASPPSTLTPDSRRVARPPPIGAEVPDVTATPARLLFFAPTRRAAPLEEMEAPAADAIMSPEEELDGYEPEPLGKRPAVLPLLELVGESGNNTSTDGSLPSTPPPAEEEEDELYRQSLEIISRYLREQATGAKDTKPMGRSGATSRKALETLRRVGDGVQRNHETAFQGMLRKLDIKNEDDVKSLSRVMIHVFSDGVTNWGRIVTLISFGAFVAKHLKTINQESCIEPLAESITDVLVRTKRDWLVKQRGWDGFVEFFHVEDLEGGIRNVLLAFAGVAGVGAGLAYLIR
GLD-1 TGE inh: GLD-1-TGE RNA interaction inhibition (C. elegans). Q17339. inhibition, % at 5.96 µM. hit rate 0.44% among 320,000. purified GLD-1 + fluorescein TGE RNA, fluorescence polarization;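 active = percent inhibition above a per-plate cutoff, the plate mean of test compounds plus 3 SD, cut at about 30% in these data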;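 note: 0% = DMSO wells with GLD-1 and probe and 100% = wells lacking GLD-1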
MEX-5 binding: C. elegans MEX-5 TCR-2 RNA binding activity. Q9XUB2. MEX-5/FITC-TCR2 RNA binding, fluorescence polarization; hits give low values. activity score (negative = inhibition of binding), % at 10 µM. hit rate 0.38% among 300,000. AID 1832;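 active = inhibition past about -25% in most replicates, and total fluorescence under double the plate's negative control median, limit read from the data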;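 note: 0% = DMSO and -100% = 5 µM competing unlabeled TCR2 RNA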
Bcl-xL primary: blocks human Bcl-xL binding to Bim BH3 peptide | hit rate 0.7% among 320,000 | GST-Bcl-xL / FITC-Bim BH3 peptide fluorescence polarization | AID 2129 | Q07817 | inhibition, % at 10.9 µM;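 active = inhibition above the mean of all tested compounds plus 3 SD, cutoff set per campaign, cut at about 30% in these data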;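 note: 0% = DMSO wells and 100% = unlabeled Bim-BH3 peptide competitor; inhibitors lower millipolarization by displacing the labeled peptide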
E coli Lon inh: inhibitors of E. coli Lon protease; P0A9M0; purified E. coli Lon protease, fluorescence polarization; inhibition, % at 7.94 µM; hit rate 0.42% among 360,000; AID 602123; in the data active = inhibition above about 13%, passing the limit was not always enough;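 note: 0% = enzyme with probe and DMSO and 100% = no enzyme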
Active calls of the source: *. Hits are enriched below; roughly 1.4% of the tested compounds scored in any of these assays.

For C#CCNC(=O)C1=C[C@H](c2ccc(Br)cc2)C[C@H](OCCCCO)O1 the results were MCL1-BIM inh -7.9, GLD-1 TGE inh 2.7, MEX-5 binding 1.7, Bcl-xL primary -3.0 and E coli Lon inh -14.1.
Screening CC(=O)c1c(C)oc2ccc(NS(=O)(=O)c3ccc(C)cc3)cc12 returned MCL1-BIM inh -1.7, GLD-1 TGE inh 1.9, MEX-5 binding -3.0, Bcl-xL primary -0.6 and E coli Lon inh 2.5.
Screening COc1ccc2nc3ccccc3nc2c1NC(=O)c1ccc(Br)cc1 returned MCL1-BIM inh 42.5*, GLD-1 TGE inh -5.8, MEX-5 binding inconclusive, Bcl-xL primary 38.5* and E coli Lon inh -5.8.
`CCOc1ccc(/C=C/C2=Cc3c(sc(NC(=O)CSc4n[nH]c(N)n4)c3C#N)C(C)(C)C2)cc1` gave MCL1-BIM inh -54.8, GLD-1 TGE inh 31.5*, MEX-5 binding 1.2, Bcl-xL primary -13.8 and E coli Lon inh -70.5.
`CN1C=C/C(=C\c2cc[n+](C)c3ccccc23)c2ccccc21` gave MEX-5 binding -66.9* and E coli Lon inh 6.6.
Screening CN(C)C=Nc1nonc1-c1ccccc1 returned MCL1-BIM inh -5.3, GLD-1 TGE inh -0.2, MEX-5 binding 1.1, Bcl-xL primary 4.7 and E coli Lon inh -6.4.
Screening Cc1nnc(Sc2cc(C(=O)NC3CC3)c3ccccc3n2)s1 returned MCL1-BIM inh 4.6, GLD-1 TGE inh -8.5, MEX-5 binding 0.4, Bcl-xL primary 1.2 and E coli Lon inh -2.7.
Screening COc1cccc(C(=O)NCC(=O)NNc2ncnc(N)c2[N+](=O)[O-])c1 returned MCL1-BIM inh -3.3, GLD-1 TGE inh 5.6, MEX-5 binding -32.5*, Bcl-xL primary -2.5 and E coli Lon inh -9.5.
`CCOc1ccc(NS(=O)(=O)c2ccc(C(=O)N(C)CC(=O)Nc3ccccc3Br)cc2)cc1` gave E coli Lon inh -4.9.
CC1=C(C(=O)Nc2ccccc2)C(c2ccc(C)o2)n2ncnc2N1 (configuration not stated) was read as MCL1-BIM inh 12.6, GLD-1 TGE inh 0.6, MEX-5 binding 0.1, Bcl-xL primary 7.0 and E coli Lon inh 4.0.
Screening O=C(C1CCCCC1)N1C[C@H](O)[C@@H](n2cc(-c3ccc(F)cc3)nn2)C[C@@H]1c1ccccc1 returned E coli Lon inh -10.2.
Screening Cc1ccc[n+](-c2nc3ccccc3nc2C(=C=[N-])C#N)c1 returned MCL1-BIM inh -0.7, GLD-1 TGE inh -21.6, MEX-5 binding 0.6, Bcl-xL primary 6.3 and E coli Lon inh -16.9.
COc1ccc(Nc2ncnc3nc[nH]c23)cc1OC was read as MCL1-BIM inh -0.5, GLD-1 TGE inh 1.1, MEX-5 binding -33.2*, Bcl-xL primary -1.2 and E coli Lon inh -10.6.
Screening CCCCN1C(=O)/C(=C2/Sc3ccccc3N2C)S/C1=N\c1ncn[nH]1 returned MCL1-BIM inh -39.2, GLD-1 TGE inh -41.5, MEX-5 binding -69.2*, Bcl-xL primary -32.7 and E coli Lon inh -70.1.
`Cc1ccc(-c2nc(-c3ccc(Cl)cc3)sc2CC(=O)O)c(C)c1` gave MCL1-BIM inh 5.8, GLD-1 TGE inh -0.3, MEX-5 binding -0.2, Bcl-xL primary 5.0 and E coli Lon inh 2.8.
Screening CN1CCN(c2nc(-c3ccccc3)nc(-c3ccccc3)c2C#N)CC1 returned MCL1-BIM inh 0.4, GLD-1 TGE inh 8.4, MEX-5 binding -25.5*, Bcl-xL primary 2.5 and E coli Lon inh -1.9.
For Cc1ccc(S(=O)(=O)NN=Cc2ccco2)cc1 the results were E coli Lon inh -8.6.
O=C(N/N=C/c1ccc(Cl)cc1Cl)c1ccncc1 was read as MCL1-BIM inh 1.1, GLD-1 TGE inh -2.8, MEX-5 binding -1.7, Bcl-xL primary -1.6 and E coli Lon inh 1.4.
O=C1C(Cl)=C(Nc2ccc3cn[nH]c3c2)C(=O)c2ccccc21 was read as MCL1-BIM inh 32.5, GLD-1 TGE inh 1.1, MEX-5 binding -5.2, Bcl-xL primary 32.8* and E coli Lon inh 10.6.
Screening N#Cc1c(N)nc2c3c(sc(=N)c2c1N)NC(=O)CC3c1c(F)cccc1Cl (configuration not stated) returned MCL1-BIM inh 18.1, GLD-1 TGE inh 5.1, MEX-5 binding -1.0, Bcl-xL primary 17.9 and E coli Lon inh -13.8.
